Assay outcomes deposited in PubChem by National Center for Advancing Translational Sciences (NCATS).
POLB inh: qHTS Assay for Inhibitors of DNA Polymerase Beta. Pol beta primer extension/strand displacement, fluorescence kinetic. Potency, µM (doses to about 114 µM), usual class: inhibitors. 340,000 compounds, 1.3% hits
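Values derive from four-parameter Hill fits of normalized kinetic data: reads at 0 and 10 min following addition of 50 nM substrate to 10 nM Pol beta preincubated 15 min with compound.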
PI5P4Ka inh: qHTS for Inhibitors of phosphatidylinositol 5-phosphate 4-kinase (PI5P4K); Phosphatidylinositol 5-phosphate 4-kinase type-2 alpha (Homo sapiens), P48426; PI5P4Kalpha enzyme, ADP-Glo luminescence, 60 min; active compounds read low; max response, %; 330,000 compounds, 1.2% hits; active = max response of -50% or lower; inconclusive = between -30% and -50%; inactive = -30% or higher; also: value at the top dose of about 77 µM
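Compounds were pin-transferred onto PI5P4Kalpha and substrate in HEPES pH 7.4 buffer with EGTA, CHAPS and 5% DMSO. ATP (5 microM final) started the reaction, which ran 60 minutes at room temperature before ADP-Glo detection.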
WRN helicase inh: qHTS for Inhibitors of WRN Helicase; Bifunctional 3'-5' exonuclease/ATP-dependent helicase WRN (Homo sapiens), Q14191; WRN helicase unwinding, fluorescent forked duplex, kinetic; Potency, µM (series often up to 114 µM), usual class: inhibitors; 360,000 compounds, 0.46% hits; also: nearly all actives have a fitted effect of over 55% in size
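WRN at 20 nM final was preincubated with compound for 15 min at room temperature; reaction started with 100 nM forked duplex oligonucleotide carrying fluorophore and quencher plus 2 mM ATP (final). Unwinding followed kinetically by red fluorescence (ex 525/em 598 nm).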
POLH inh: qHTS for Inhibitors of Polymerase Eta | DNA polymerase eta (Homo sapiens), Q9Y253 | recombinant Pol eta, fluorescent DNA replication assay | Potency, µM (doses to about 114 µM), usual class: inhibitors | 390,000 compounds, 1.2% hits
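Pol eta (10 nM) was preincubated with compounds for 15 min at room temperature, after which fluorescent replication substrate (50 nM final) was added to start the reaction. Fluorescence was read kinetically at 0 and 10 min.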
POLI inh: qHTS for Inhibitors of Polymerase Iota. 390,000 compounds, 1% hits. Potency, µM (top dose mostly 115 µM), usual class: inhibitors. Pol iota fluorescent replication assay, 10 min
Target sequence (Q9UNA4 whole entry, looked up): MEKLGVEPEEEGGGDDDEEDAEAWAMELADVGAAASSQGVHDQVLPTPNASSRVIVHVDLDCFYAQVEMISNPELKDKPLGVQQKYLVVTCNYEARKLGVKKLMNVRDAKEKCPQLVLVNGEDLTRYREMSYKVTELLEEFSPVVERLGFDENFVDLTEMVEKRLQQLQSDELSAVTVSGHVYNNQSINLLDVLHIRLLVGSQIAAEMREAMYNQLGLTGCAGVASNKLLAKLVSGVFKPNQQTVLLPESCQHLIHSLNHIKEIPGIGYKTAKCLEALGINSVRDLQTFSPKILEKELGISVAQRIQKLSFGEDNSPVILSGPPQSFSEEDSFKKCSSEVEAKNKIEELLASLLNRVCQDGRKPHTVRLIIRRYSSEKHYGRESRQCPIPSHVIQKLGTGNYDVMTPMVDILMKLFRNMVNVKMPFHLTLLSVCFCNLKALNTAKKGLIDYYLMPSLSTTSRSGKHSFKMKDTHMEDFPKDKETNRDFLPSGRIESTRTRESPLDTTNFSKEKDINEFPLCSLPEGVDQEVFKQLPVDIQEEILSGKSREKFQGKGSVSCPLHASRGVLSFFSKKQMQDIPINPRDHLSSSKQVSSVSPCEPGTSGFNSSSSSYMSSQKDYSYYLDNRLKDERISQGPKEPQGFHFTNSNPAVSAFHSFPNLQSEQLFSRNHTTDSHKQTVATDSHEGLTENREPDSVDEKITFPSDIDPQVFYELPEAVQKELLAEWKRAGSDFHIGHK
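Pol iota at 10 nM preincubated 15 min with compounds at room temperature; reaction started with fluorescent substrate, 50 nM final. Fluorescence read kinetically at 0 and 10 min; buffer-only wells as negative control.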
Pol kappa inh: qHTS for Inhibitors of Polymerase Kappa; DNA polymerase kappa (Homo sapiens), Q9UBT6; purified Pol kappa, fluorescent DNA synthesis assay, 10 min; Potency, µM (top dose mostly 107 µM), hits mostly inhibitors; 400,000 compounds, 0.53% hits; AID 588579, 2011
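Pol kappa 10 nM + cpd, 15 min RT; start w/ substrate 50 nM final; fluorescence kinetic read, 0 and 10 min. Neg ctrl: buffer, no enzyme.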
PGK validate: qHTS for inhibitors of Phosphogylcerate Kinase: Hit Validation Screen | shares compounds with Pol kappa inh | TbPGK coupled GAPDH assay, Kinase-Glo luminescence | Potency, µM (series often up to 57.5 µM), actives largely listed as inhibitors | 500 compounds, 79% hits | AID 686980, 2013; also: nearly all actives have a fitted effect of over 65% in size
POLI cherry-pick: qHTS for Inhibitors of Polymerase Iota: Confirmatory Assay for Cherry-picked Compounds. 1,500 compounds, 77% hits. shares compounds with Pol kappa inh. AID 720496, 2013. Pol iota primer extension, TAMRA/BHQ fluorescence. Potency, µM, usual class: inhibitors
Large screens that a line does not name were inactive (follow-up assays come after a bar, where shown). Only some compounds are listed: those with a hit (about 2.8% of all), similar ones and a draw of the others. Unless noted, calls follow the shape of the dose curve; as a rule, active = well fitted curve in the direction sought with a large enough effect; inconclusive = small, poorly fitted or top-dose-only effect, or another doubt; inactive = no such curve, though single readings can be large; an effect the other way counts as inactive or inconclusive.

COc1ccc(N(C(=O)c2snc(C(N)=O)c2N)C(C(=O)NC2CCCC2)c2cccs2)cc1OC (stereo not given)	POLB inh inconclusive, POLH inh inconclusive, POLI inh 8.9µM | POLI cherry-pick inconclusive
CN(C)CCNC(=O)C(c1ccccc1)c1ccccc1	none
COc1ccc(/C=N/Nc2ncnc3c2[nH]c2ccccc23)c(OC)c1OC	POLB inh inconclusive, WRN helicase inh inconclusive, POLH inh inconclusive, POLI inh inconclusive
O=C(CSCCO)Nc1cccc(C(F)(F)F)c1	none (no result: PI5P4Ka inh)
Nc1ccc2nc(N)sc2c1	none (no result: POLB inh)
C/C(=N\NC(=O)c1cc(O)cc(O)c1)c1ccc(NC(=O)Cc2ccccc2)cc1	POLB inh 1.6µM, PI5P4Ka inh -90, WRN helicase inh 20µM, POLH inh 3.2µM, POLI inh 5µM, Pol kappa inh 22µM | PGK validate 1.8µM
CCCCn1cc(S(=O)(=O)c2ccccc2)c(=O)c2cc(F)c(N3CCC(C)CC3)cc21	none (no result: PI5P4Ka inh, WRN helicase inh)
COc1cccc2c1NC(C(=O)O)C1CC=CC21 (stereo not given)	POLB inh 1.8µM, PI5P4Ka inh -96, WRN helicase inh 13µM, POLH inh 2.5µM, POLI inh 1µM, Pol kappa inh 7.9µM | PGK validate 8.2µM
COc1ccccc1NC(=O)CN1CCCN(S(=O)(=O)c2ccc(Br)cc2)CC1	none (no result: PI5P4Ka inh, WRN helicase inh)
Cc1ccc(NC(=O)Cn2c(=O)n(CCC(C)C)c(=O)c3cccnc32)cc1C	POLI inh inconclusive (no result: PI5P4Ka inh, WRN helicase inh)
COc1cc(CC2COC(c3ccc(O)c(OC)c3)C2COC(C)=O)ccc1O (stereo not given)	POLB inh 6.3µM, PI5P4Ka inh -94, WRN helicase inh 50µM, POLH inh 3.5µM, POLI inh 10µM, Pol kappa inh 22µM | PGK validate 8.2µM
COc1cc2nc(N3CCCN(C)CC3)nc(NC3CCN(Cc4ccccc4)CC3)c2cc1OC	Pol kappa inh inconclusive (no result: POLB inh, PI5P4Ka inh, WRN helicase inh, POLH inh)
CC(=O)Nc1ccc(NC(=O)c2cc(-c3ccc(C)c(C)c3O)n[nH]2)cc1	none
O=C(O)c1ccc(-n2cccc2/C=C2\SC(=O)N(Cc3ccc(Cl)c(Cl)c3)C2=O)cc1	none (no result: POLB inh, PI5P4Ka inh, WRN helicase inh, POLH inh, POLI inh, Pol kappa inh) | POLI cherry-pick 67
CCn1cc(C(=O)O)c(=O)c2cc(F)c(N3CCN(S(=O)(=O)c4ccc(NC(=O)OC)cc4)CC3)cc21	POLB inh inconclusive, WRN helicase inh inconclusive, POLH inh inconclusive | POLI cherry-pick 34
COc1ccc(OC)c(N/C=C/C(=O)c2ccccc2)c1	none | PGK validate 18µM
Cc1ccccc1Nc1nn2c(=O)c3ccc(C(=O)NCc4ccccc4)cc3nc2s1	POLB inh 13µM, POLH inh inconclusive, POLI inh 79µM (no result: PI5P4Ka inh, WRN helicase inh) | POLI cherry-pick inconclusive
Nc1cc(N)nc(SCC(=O)N2CCCCC2)n1	none
Nc1c(/C=C2/C=CC(=O)C(O)=C2)c(=O)nc2sc(CC(=O)N3CCCCC3)nn12	POLB inh inconclusive, POLI inh inconclusive, Pol kappa inh inconclusive | PGK validate 1.6µM
Fc1cccc(CCN2CCNC[C@@H]2Cc2ccccc2)c1	POLI inh inconclusive (no result: POLB inh) | PGK validate inconclusive
CCN(CC)/[N+]([O-])=N/OCOC(=O)c1ccccc1OC(C)=O	none (no result: POLB inh, PI5P4Ka inh, WRN helicase inh, POLH inh)
O=Cc1coc2ccc3ccccc3c2c1=O	POLB inh inconclusive, PI5P4Ka inh -86, WRN helicase inh inconclusive | PGK validate inconclusive
Cc1ccccc1NC(=O)c1cccc2c(=O)c3c([nH]c12)CCCC3	none (no result: PI5P4Ka inh, WRN helicase inh)
C=CCN1C=C2C(=O)C(C)(OC(=O)c3cnc4ccccc4n3)C(=O)C=C2C=C1/C=C/COC (stereo not given)	POLH inh 25µM, POLI inh inconclusive, Pol kappa inh inconclusive (no result: POLB inh) | POLI cherry-pick inconclusive
COc1ccc(-c2cc3nc(C)n(N)c(=O)c3s2)cc1	PI5P4Ka inh -53 | PGK validate 4.1µM
CC(Oc1ccccc1)C(=O)N[C@@H]1C(=O)N2C(C(=O)O)C(C)(C)S[C@H]12 (stereo not given in full)	none (no result: POLB inh, PI5P4Ka inh, WRN helicase inh, POLH inh)
O=c1nc2cccc3c2=c(/c1=C(\O)c1ccccc1)c1ccccc1c3=O	POLB inh 10µM, POLH inh 50µM | POLI cherry-pick inconclusive
Clc1ccccc1Nc1nnc(-c2ccncc2)s1	PI5P4Ka inh inconclusive, WRN helicase inh inconclusive | PGK validate 15µM
C#CCOc1ccc(Cl)cc1/C=C1/C(=O)ON=C1C	none
CCCNC(=O)c1ccc(-c2nc(CS(=O)(=O)c3ccc(C)cc3)c(C)o2)cc1	POLB inh inconclusive (no result: PI5P4Ka inh, WRN helicase inh)
O=C1Nc2ccccc2/C1=N/N=C/c1ccc(-c2ccc([N+](=O)[O-])cc2)o1	POLH inh inconclusive | POLI cherry-pick inconclusive
Cc1nc2cc(-c3ccccc3)sc2c(=O)n1N	PI5P4Ka inh -72 | PGK validate 8.2µM
CC(Nc1ncnc2c1cnn2-c1cccc(Cl)c1)c1ccccc1 (stereo not given)	none (no result: PI5P4Ka inh, WRN helicase inh)
COc1ccc(-n2c(SCC(=O)Nc3nccs3)nnc2-c2ccc(Cl)cc2)cc1	POLH inh inconclusive (no result: POLB inh) | POLI cherry-pick inconclusive
Fc1ccc(-c2noc3ncnc(NCC4CCN(Cc5ccc(Cl)cc5)CC4)c23)cc1	none (no result: PI5P4Ka inh, WRN helicase inh)
Cc1c(C(=O)NCc2cccc(Cl)c2)sc2nc3n(c(=O)c12)CCC3	none (no result: PI5P4Ka inh, WRN helicase inh)
CC(=O)c1ccc2c(c1)C1C=CCC1C(C(=O)O)N2 (stereo not given)	POLB inh 32µM, PI5P4Ka inh -91, WRN helicase inh 14µM, POLH inh 1µM, POLI inh 1.6µM, Pol kappa inh 3.5µM | PGK validate 9.2µM
Cc1cccc(Nc2nc(-c3ccccc3)c3cc(C)ccc3n2)c1	none (no result: PI5P4Ka inh, WRN helicase inh)
O=C(/C=C/c1ccc(O)c(O)c1)OC1C(O)CC(OC(=O)/C=C/c2ccc(O)c(O)c2)(C(=O)O)CC1O (stereo not given)	POLB inh 1.4µM, POLH inh inconclusive, POLI inh 5µM, Pol kappa inh inconclusive | POLI cherry-pick 24
